Assay results: PubChem BioAssay (NCATS)
Records with an inconclusive call do not appear. Entries that show only a call come without a potency. Activity calls are given as the source filed them. Unless noted, calls follow the shape of the dose curve; as a rule, active = well fitted inhibition curve with a large enough effect; inconclusive = small, poorly fitted or top-dose-only effect; inactive = flat fitted curve, though single readings scatter.

Legend:
[1] = S16 Schwann cell PMP22 intronic element beta-lactamase assay (AID 624044; calls by dose curve; also: nearly all actives have a fitted effect of over 15% in size); settings: S16 rat Schwann cells, PMP22 element beta-lactamase FRET, 24 h; ratio activity, negative = inhibition: at 38.3 µM (top of the series) unless noted
Outline: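 Rat S16 Schwann cells with beta-Lac driven by a PMP22 intronic element, compound-treated 24 h at 37 °C. LiveBLAzer FRET B/G read: 460 nm normalized to potassium clavulanate vs DMSO; 535 nm FRET as viability; concentration-effect curves classified.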

ATS189 = assay: qHTS profiling for inhibitors of Plasmodium falciparum proliferation (AID 504749); also: nearly all actives have a fitted effect of over 60% in size; also: potency is read from the fitted curve at half-maximal effect; settings: P. falciparum in erythrocytes, SYBR Green DNA, 72 h; series mostly up to 28.7 µM
Outline: (§1)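 Infected RBCs, 0.3% parasitemia/2.5% Hct final; cpd 72 h, 37 C, 5% CO2; lysis buffer with saponin/triton/SYBR Green I, o/n RT dark; FI 485/535; norm. to artemisinin (0.29 uM) and DMSO.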

C2A = assay: as above; settings: P. falciparum in erythrocytes, SYBR Green DNA, 72 h; series mostly up to 28.7 µM
Outline: as §1

CP191 = assay: as above; settings: P. falciparum in erythrocytes, SYBR Green DNA, 72 h; series mostly up to 28.7 µM
Outline: as §1

CP192 = assay: as above; settings: P. falciparum in erythrocytes, SYBR Green DNA, 72 h; series mostly up to 28.7 µM
Outline: as §1

CP203 = assay: as above; settings: P. falciparum in erythrocytes, SYBR Green DNA, 72 h; series mostly up to 28.7 µM
Outline: as §1

CP211 = assay: as above; settings: P. falciparum in erythrocytes, SYBR Green DNA, 72 h; series mostly up to 28.7 µM
Outline: as §1

CP217 = assay: as above; settings: P. falciparum in erythrocytes, SYBR Green DNA, 72 h; series mostly up to 28.7 µM
Outline: as §1

CP247 = assay: as above; settings: P. falciparum in erythrocytes, SYBR Green DNA, 72 h; series mostly up to 28.7 µM
Outline: as §1

CP250 = assay: as above; settings: P. falciparum in erythrocytes, SYBR Green DNA, 72 h; series mostly up to 12.8 µM
Outline: as §1

CP252 = assay: as above; settings: P. falciparum in erythrocytes, SYBR Green DNA, 72 h; series mostly up to 12.8 µM
Outline: as §1

CP266 = assay: as above; settings: P. falciparum in erythrocytes, SYBR Green DNA, 72 h; series mostly up to 12.8 µM
Outline: as §1

CP269 = assay: as above; settings: P. falciparum in erythrocytes, SYBR Green DNA, 72 h; series mostly up to 28.7 µM
Outline: as §1

CP286 = assay: as above; settings: P. falciparum in erythrocytes, SYBR Green DNA, 72 h; series mostly up to 28.7 µM
Outline: as §1

Dd2 = assay: as above; settings: P. falciparum in erythrocytes, SYBR Green DNA, 72 h; series mostly up to 28.7 µM
Outline: as §1

FAB9 = assay: as above; settings: P. falciparum in erythrocytes, SYBR Green DNA, 72 h; series mostly up to 28.7 µM
Outline: as §1

N140 = assay: as above; settings: P. falciparum in erythrocytes, SYBR Green DNA, 72 h; series mostly up to 28.7 µM
Outline: as §1

PC49 = assay: as above; settings: P. falciparum in erythrocytes, SYBR Green DNA, 72 h; series mostly up to 28.7 µM
Outline: as §1

TAB109 = assay: as above; settings: P. falciparum in erythrocytes, SYBR Green DNA, 72 h; series mostly up to 12.8 µM
Outline: as §1

CP256 = assay: as above; settings: P. falciparum in erythrocytes, SYBR Green DNA, 72 h; series mostly up to 28.7 µM
Outline: as §1

Row | Compound | Potency [1] | Potency (ATS189) | Potency (C2A) | Potency (CP191) | Potency (CP192) | Potency (CP203) | Potency (CP211) | Potency (CP217) | Potency (CP247) | Potency (CP250) | Potency (CP252) | Potency (CP266) | Potency (CP269) | Potency (CP286) | Potency (Dd2) | Potency (FAB9) | Potency (N140) | Potency (PC49) | Potency (TAB109) | Potency (CP256)
1 | C[N+]1(C)[C@@H]2CC[C@H]1CC(OC(=O)[C@@H](CO)c1ccccc1)C2 (stereo not given in full) | inactive | inactive | inactive | inactive | inactive | inactive | inactive | inactive | inactive | inactive | inactive | inactive | inactive | inactive | inactive | inactive | inactive | inactive | inactive | –
2 | ClC1=C(Cl)C2(Cl)C3C4CC(C5OC45)C3C1(Cl)C2(Cl)Cl (stereo not given) | inactive | inactive | inactive | inactive | inactive | inactive | inactive | inactive | inactive | inactive | inactive | inactive | inactive | – | inactive | inactive | inactive | inactive | inactive | inactive
3 | CC[C@@H]1[C@@H]2C[C@H]3[C@H]4N(C)c5ccccc5[C@@]45C[C@@H]([C@@H]2[C@@H]5O)N3[C@H]1O | inactive | inactive | inactive | inactive | inactive | inactive | inactive | inactive | inactive | inactive | inactive | inactive | inactive | inactive | inactive | inactive | inactive | – | inactive | inactive
4 | C[C@H](NC(C)(C)C)C(=O)c1cccc(Cl)c1 | inactive | inactive | inactive | inactive | inactive | inactive | inactive | inactive | – | inactive | inactive | inactive | inactive | inactive | – | inactive | inactive | inactive | inactive | inactive
5 | N[C@H]1C[C@H]1c1ccccc1 | inactive | inactive | inactive | inactive | inactive | inactive | inactive | inactive | inactive | inactive | inactive | inactive | inactive | inactive | inactive | inactive | inactive | inactive | inactive | inactive
6 | CC[C@@]1(c2ccc(N)cc2)CCC(=O)NC1=O | – | inactive | inactive | inactive | inactive | inactive | inactive | inactive | inactive | inactive | inactive | inactive | inactive | inactive | inactive | inactive | inactive | inactive | inactive | inactive
7 | CC(C)N(CC[C@@](C(N)=O)(c1ccccc1)c1ccccn1)C(C)C | inactive | inactive | inactive | inactive | inactive | inactive | inactive | inactive | inactive | inactive | inactive | inactive | inactive | inactive | inactive | inactive | inactive | inactive | inactive | inactive
8 | NCC[C@H](O)C(=O)N[C@H]1C[C@@H](N)[C@@H](O[C@H]2O[C@@H](CN)[C@@H](O)[C@@H](O)[C@@H]2N)[C@@H](O[C@H]2O[C@@H](CO)[C@@H](O)[C@@H]2O)[C@@H]1O | inactive | inactive | inactive | inactive | inactive | inactive | inactive | inactive | inactive | inactive | inactive | inactive | inactive | inactive | inactive | inactive | inactive | inactive | inactive | inactive
9 | CNC[C@H](O)c1ccc(O)cc1 | inactive | inactive | inactive | inactive | inactive | inactive | inactive | inactive | inactive | inactive | inactive | inactive | inactive | inactive | inactive | inactive | inactive | inactive | inactive | inactive
10 | C[N+]1([O-])[C@@H]2CC[C@H]1CC(OC(=O)[C@@H](CO)c1ccccc1)C2 (stereo not given in full) | inactive | inactive | inactive | inactive | inactive | inactive | inactive | inactive | inactive | inactive | inactive | inactive | inactive | inactive | inactive | inactive | inactive | inactive | inactive | inactive
11 | CC[C@]1(c2cccc(O)c2)CCCCN(C)C1 | inactive | – | inactive | inactive | – | – | – | inactive | inactive | inactive | inactive | inactive | – | inactive | 3.16 µM (active) | inactive | 3.98 µM (active) | inactive | inactive | inactive
12 | CC1=C2[C@@H]3OC(=O)[C@@H](C)[C@@H]3CC[C@]2(C)C=CC1=O | inactive | – | inactive | – | inactive | inactive | inactive | – | – | – | – | inactive | inactive | inactive | inactive | inactive | – | inactive | – | –
